The panel holds about 79,000 compounds, 15% with a hit somewhere; the sample as a whole holds those more often. Values without a mark were called inactive. The source made the active and inactive calls. Rule as the data show it: active = growth inhibition above about 70%; inactive = the rest. Where a SMILES comes first, the peptide text is derived from it. The star is where a group is joined. Boc = CC(C)(C)OC(=O)*; OBn = c1ccc(CO*)cc1; Bn = c1ccc(C*)cc1

Test [1] can be described thus: NCI Yeast Anticancer Drug Screen. Data for the rad50 strain (AID 155).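 Also: 0% = growth of vehicle-only cultures of the same strain.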 To be noted: S. cerevisiae rad50 strain growth inhibition, stronger effect = higher value. The method in brief:
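Compounds were tested on a yeast strain with an engineered DNA damage repair alteration; the reported value is growth inhibition normalised to vehicle treatment.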

Test [2] in a line: NCI Yeast Anticancer Drug Screen. Data for the mec2-1 strain (AID 157). The following applies: S. cerevisiae mec2-1 strain, stronger effect = higher value. Summed up: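 Using mec2-1 yeast: add compound, measure growth, express inhibition versus vehicle-treated cultures.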
Test [3] is described as follows: NCI Yeast Anticancer Drug Screen. Data for the sgs1 mgt1 strain (AID 161).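 Also: 0% = growth of cultures given vehicle only.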 To be noted: S. cerevisiae sgs1 mgt1 strain, stronger effect = higher value. The method in brief: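 This yeast growth screen uses a strain with defined DNA-repair lesions; compound-treated growth is compared with vehicle-treated growth.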
Test [4] can be described thus: NCI Yeast Anticancer Drug Screen. Data for the cln2 rad14 strain (AID 165).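 Also: 0% = growth equal to vehicle treated cultures.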 The following applies: S. cerevisiae cln2 rad14 strain, stronger effect = higher value. Summed up:
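Yeast strain cln2 rad14, bearing defects in cell cycle control and DNA repair, serves as the test system; values reflect growth inhibition compared with vehicle.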

Test [5] can be described thus: NCI Yeast Anticancer Drug Screen. Data for the bub3 strain (AID 167). To be noted: S. cerevisiae bub3 mutant strain, stronger effect = higher value. The method in brief: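 Growth of a checkpoint-deficient yeast mutant is measured after compound exposure. Values represent inhibition relative to vehicle.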
A short description of test [6]: NCI Yeast Anticancer Drug Screen. Data for the mlh1 rad18 strain (AID 175). The following applies: S. cerevisiae mlh1 rad18 strain growth inhibition, stronger effect = higher value. The method in brief:
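Steps: expose repair-defective yeast to compound; measure growth; express inhibition against vehicle-treated controls.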

The mark [7] stands for this setting: at 5.0 µM (retest, dose inferred, filed as 0.5).
The mark [8] stands for this setting: at 50.0 µM (retest, dose inferred, filed as 5.0).

`O=C(NC(=S)Nc1ncc([N+](=O)[O-])s1)c1ccccc1C(=O)NC(=S)Nc1ncc([N+](=O)[O-])s1`: the growth inhibition in test [1] (setting [7]) was -5%; in test [1] (setting [8]), 78% (active); in test [1] (at 50.0 µM) it was 69.5%; in test [2] (setting [7]) it was 9%; in test [2] (setting [8]), 67%; in test [2] (at 50.0 µM) it was 29.6%. In addition, the growth inhibition in test [3] (setting [7]) is 19%; in test [3] (setting [8]), 47%; in test [3] (at 50.0 µM), 80.5% (active); in test [4] (setting [7]), -6%; in test [4] (setting [8]) it was 40%; in test [4] (at 50.0 µM) it was 19.4%. Further, the growth inhibition is -6% in test [5] (setting [7]); 96% (active) in test [5] (setting [8]); 75.8% (active) in test [5] (at 50.0 µM); 4% in test [6] (setting [7]); 87% (active) in test [6] (setting [8]); 79.7% (active) in test [6] (at 50.0 µM).
Turning to `CCOC(=O)c1c(C)[nH]c(C(c2ccccc2)c2[nH]c(C)c(C(=O)OCC)c2C)c1C`, the growth inhibition is -2% in test [1] (setting [7]); 65% in test [1] (setting [8]); 44% in test [1] (at 50.0 µM); -4% in test [2] (setting [7]); 64% in test [2] (setting [8]); 43.4% in test [2] (at 50.0 µM). In addition, the growth inhibition in test [3] (setting [7]) was 7%; in test [3] (setting [8]), 69%; in test [3] (at 50.0 µM) it was 66.5%; in test [4] (setting [7]) it was 0%; in test [4] (setting [8]) it was 86% (active); in test [4] (at 50.0 µM), 75.2% (active). Further, the growth inhibition was -5% in test [5] (setting [7]); 80% (active) in test [5] (setting [8]); 46.2% in test [5] (at 50.0 µM); 5% in test [6] (setting [7]); 74% (active) in test [6] (setting [8]); 48.8% in test [6] (at 50.0 µM).
On to `C[C-](O)O.O/C(=C\[C-](O)c1ccccc1)c1ccccc1.O/C(=C\[C-](O)c1ccccc1)c1ccccc1.[Nd+3]` (configuration not stated), for which the growth inhibition in test [1] (setting [7]) was 36%; in test [1] (setting [8]), 36%; in test [1] (at 50.0 µM) it was 90.1% (active); in test [2] (setting [7]), 36%; in test [2] (setting [8]) it was 36%; in test [2] (at 50.0 µM) it was 92.7% (active). Further, the growth inhibition in test [3] (setting [7]) was 42%; in test [3] (setting [8]), 42%; in test [3] (at 50.0 µM) it was 93.3% (active); in test [4] (setting [7]) it was 21%; in test [4] (setting [8]) it was 21%; in test [4] (at 50.0 µM), 88.7% (active). Moreover, the growth inhibition is 20% in test [5] (setting [7]); 20% in test [5] (setting [8]); 90.2% (active) in test [5] (at 50.0 µM); 30% in test [6] (setting [7]); 30% in test [6] (setting [8]); 85.9% (active) in test [6] (at 50.0 µM).
For `O=C1C=CC(=Nc2cc3c(cc2Br)-c2ccccc2C3Br)O1` (configuration not stated), the growth inhibition is 23% in test [1] (setting [7]); 99% (active) in test [1] (setting [8]); 28.9% in test [1] (at 50.0 µM); 20% in test [2] (setting [7]); 99% (active) in test [2] (setting [8]); 79.8% (active) in test [2] (at 50.0 µM). Moreover, the growth inhibition in test [3] (setting [7]) was 15%; in test [3] (setting [8]), 100% (active); in test [3] (at 50.0 µM) it was 21.4%; in test [4] (setting [7]) it was 6%; in test [4] (setting [8]) it was 99% (active); in test [4] (at 50.0 µM) it was -12.8%. The growth inhibition was 7% in test [5] (setting [7]); 99% (active) in test [5] (setting [8]); -3.95% in test [5] (at 50.0 µM); 26% in test [6] (setting [7]); 99% (active) in test [6] (setting [8]); 28.9% in test [6] (at 50.0 µM).
On to `CCN(CC)CCN1C(=O)c2c(c3c4cccc(Cl)c4n(C4OC(CO)C(OC)C(O)C4O)c3c3[nH]c4c(Cl)cccc4c23)C1=O` (configuration not stated), for which the growth inhibition in test [1] (setting [7]) was 88% (active); in test [1] (setting [8]) it was 97% (active); in test [1] (at 50.0 µM), 84% (active); in test [2] (setting [7]) it was 56%; in test [2] (setting [8]), 98% (active); in test [2] (at 50.0 µM) it was 87.3% (active). The growth inhibition in test [3] (setting [7]) was 21%; in test [3] (setting [8]) it was 96% (active); in test [3] (at 50.0 µM), 90.5% (active); in test [4] (setting [7]), 67%; in test [4] (setting [8]), 90% (active); in test [4] (at 50.0 µM) it was 89.5% (active). The growth inhibition is 43% in test [5] (setting [7]); 97% (active) in test [5] (setting [8]); 89.2% (active) in test [5] (at 50.0 µM); 76% (active) in test [6] (setting [7]); 97% (active) in test [6] (setting [8]); 91% (active) in test [6] (at 50.0 µM).
Take `CCCc1cc(=O)oc2c3c(c4c(c12)OC(C)(C)C=C4)O[C@@H](C)[C@H](C)[C@H]3O`: the growth inhibition in test [1] (setting [7]) was -1%; in test [1] (setting [8]), 91% (active); in test [1] (at 50.0 µM), 96.7% (active); in test [2] (setting [7]) it was 0%; in test [2] (setting [8]) it was 94% (active); in test [2] (at 50.0 µM) it was 94.8% (active). The growth inhibition was 11% in test [3] (setting [7]); 95% (active) in test [3] (setting [8]); 51.8% in test [3] (at 50.0 µM); 2% in test [4] (setting [7]); 93% (active) in test [4] (setting [8]); 92.4% (active) in test [4] (at 50.0 µM). The growth inhibition in test [5] (setting [7]) is -2%; in test [5] (setting [8]) it was 94% (active); in test [5] (at 50.0 µM), 96.5% (active); in test [6] (setting [7]), 1%; in test [6] (setting [8]) it was 93% (active); in test [6] (at 50.0 µM), 95.1% (active).
Turning to `CS(=O)(=O)OCCCN(CCCOS(C)(=O)=O)c1ccc(C=Nc2ccc(-c3csc(COc4ccc(Br)cc4Br)n3)cc2)cc1`, the growth inhibition was 18% in test [1] (setting [7]); 83% (active) in test [1] (setting [8]); 86.3% (active) in test [1] (at 50.0 µM); 6% in test [2] (setting [7]); 83% (active) in test [2] (setting [8]); 92.8% (active) in test [2] (at 50.0 µM). For the same compound, the growth inhibition in test [3] (setting [7]) is 13%; in test [3] (setting [8]), 82% (active); in test [3] (at 50.0 µM), 90% (active); in test [4] (setting [7]), 0%; in test [4] (setting [8]), 83% (active); in test [4] (at 50.0 µM), 85.8% (active). Also, the growth inhibition in test [5] (setting [7]) was 5%; in test [5] (setting [8]) it was 90% (active); in test [5] (at 50.0 µM), 89.2% (active); in test [6] (setting [7]), 17%; in test [6] (setting [8]), 85% (active); in test [6] (at 50.0 µM) it was 90.7% (active).
Consider `CC(C)N(C(=O)c1ccc(Cl)c(Cl)c1)C(C)C`, for which the growth inhibition in test [1] (setting [7]) is -15%; in test [1] (setting [8]), -14%; in test [1] (at 50.0 µM), -0.55%; in test [2] (setting [7]), -14%; in test [2] (setting [8]) it was 4%; in test [2] (at 50.0 µM) it was 10.8%. Further, the growth inhibition in test [3] (setting [7]) was -1%; in test [3] (setting [8]) it was 0%; in test [3] (at 50.0 µM), 15.1%; in test [4] (setting [7]), 29%; in test [4] (setting [8]), -26%; in test [4] (at 50.0 µM) it was 13.4%. Also, the growth inhibition was 6% in test [5] (setting [7]); -25% in test [5] (setting [8]); 9.2% in test [5] (at 50.0 µM); -12% in test [6] (setting [7]); 0% in test [6] (setting [8]); -5.65% in test [6] (at 50.0 µM).
On to `CC(C)CC(NC(=O)C(Cc1ccccc1)NC(=O)C(COCc1ccccc1)NC(=O)OC(C)(C)C)C(=O)OCc1ccccc1` (stereo not drawn) (Boc-Ser(Bn)-Phe-Leu-OBn; configuration not given here), for which the growth inhibition in test [1] (setting [7]) was 16%; in test [1] (setting [8]) it was 13%; in test [1] (at 50.0 µM) it was 16.8%; in test [2] (setting [7]) it was 22%; in test [2] (setting [8]) it was 15%; in test [2] (at 50.0 µM) it was 2.6%. The growth inhibition was -15% in test [3] (setting [7]); -29% in test [3] (setting [8]); 17.2% in test [3] (at 50.0 µM); -3% in test [4] (setting [7]); 7% in test [4] (setting [8]); 16.2% in test [4] (at 50.0 µM). The growth inhibition was -4% in test [5] (setting [7]); -7% in test [5] (setting [8]); 25.4% in test [5] (at 50.0 µM); 26% in test [6] (setting [7]); 15% in test [6] (setting [8]); 24.3% in test [6] (at 50.0 µM).

Source of the values: PubChem BioAssay (NCI).
